Experimental data published in PubChem BioAssay AID1159580 (chemical genetic matrix, 2015).
Where “and” joins values, the source holds several entries; their conditions need not be identical. Identical values can stand only once. Among all 5,500 compounds or so, about 2,000 (36%) were called active. Inconclusive results (about 18%) are left out. Cut-off read from the data, not from the text of the source: active = normalized growth mostly below about 0.91 (no sharp cut-off); inconclusive = no clear call, values can overlap the other calls; inactive = mostly above about 0.92. The list shows a part of the results.

Assay: chemical genetic growth profiling, strain panel (AID 1159580);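 note: tested at 20 µM; growth read once vehicle control cultures reached saturation at 30 °C; 1 = growth at the plate median or of vehicle wells; lower values mean less growth of the strain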
Settings: S. cerevisiae deletion strains, growth OD

Measured: normalized growth

Nc1ccc(S(=O)(=O)Nc2nccs2)cc1
inactive: locus YAL013W, strain DEP1, active compounds read low 1.01 | locus YAL021C, strain ccr4, active compounds read low 1.02 | locus YAL026C, strain drs2, active compounds read low 1.01 | locus YAL030W, strain snc1, active compounds read low 1.02 | locus YBL061C, strain skt5, active compounds read low 1.01 | locus YBR009C, strain hhf1, active compounds read low 1 | locus YBR021W, strain FUR4, active compounds read low 1 | locus YBR023C, strain chs3, active compounds read low 1.03 | locus YBR171W, strain sec66, active compounds read low 1.03 | locus YBR229C, strain ROT2, active compounds read low 1 | locus YBR231C, strain swc5, active compounds read low 1.04 | locus YBR279W, strain paf1, active compounds read low 1.01 | locus YCL011C, strain gbp2, active compounds read low 1.01 | locus YCL016C, strain dcc1, active compounds read low 1 | locus YCL029C, strain bik1, active compounds read low 0.998 | locus YCL069W, strain vba3, active compounds read low 1.01 | locus YCR088W, strain abp1, active compounds read low 1.01 | locus YDL005C, strain med2, active compounds read low 1.01 | locus YDL035C, strain GPR1, active compounds read low 1.04 | locus YDL040C, strain nat1, active compounds read low 1.02 | locus YDL074C, strain BRE1, active compounds read low 1.01 | locus YDL101C, strain DUN1, active compounds read low 1 | locus YDL134C, strain PPH21, active compounds read low 1.01 | locus YDL185W, strain tfp1, active compounds read low 1.01 | locus YDL192W, strain arf1, active compounds read low 1.01 | locus YDR001C, strain nth1, active compounds read low 1.02 | locus YDR069C, strain doa4, active compounds read low 1.02 | locus YDR101C, strain arx1, active compounds read low 1 | locus YDR137W, strain rgp1, active compounds read low 1.02 | locus YDR150W, strain NUM1, active compounds read low 1.01 | locus YDR159W, strain sac3, active compounds read low 1.02 | locus YDR162C, strain NBP2, active compounds read low 1.02 | locus YDR195W, strain ref2 1.01 | locus YDR297W, strain sur2, active compounds read low 1.02 | locus YDR318W, strain mcm21, active compounds read low 0.985 | locus YDR334W, strain swr1, active compounds read low 1.01 | locus YDR335W, strain msn5, active compounds read low 1.02 | locus YDR388W, active compounds read low 0.995 | locus YDR392W, strain spt3, active compounds read low 0.954 | locus YDR502C, strain sam2, active compounds read low 1.01 | locus YEL003W, strain gim4, active compounds read low 1.02 | locus YEL037C, strain rad23, active compounds read low 1.01 | locus YEL061C, strain CIN8 (second series), active compounds read low 1.01 | locus YEL061C, strain CIN8, active compounds read low 1 | locus YER015W, strain faa2, active compounds read low 1.04 | locus YER016W, strain bim1, active compounds read low 0.997 | locus YER110C, active compounds read low 0.995 | locus YER111C, strain swi4, active compounds read low 1.01 | locus YER155C, strain BEM2 (second series), active compounds read low 1.01 | locus YER155C, strain BEM2, active compounds read low 0.996 | locus YER167W, strain BCK2, active compounds read low 1.03 | locus YFR010W, strain ubp6, active compounds read low 1.02 | locus YGL078C, strain dbp3, active compounds read low 1.01 | locus YGL086W, strain mad1, active compounds read low 1.02 | locus YGL167C, strain pmr1, active compounds read low 1.02 | locus YGL173C, strain kem1, active compounds read low 1.02 | locus YGL227W, strain vid30, active compounds read low 1.02 | locus YGL240W, strain doc1, active compounds read low 1.02 | locus YGL248W, strain PDE1, active compounds read low 1.02 | locus YGL253W, strain hxk2, active compounds read low 1.02 | locus YGR078C, strain PAC10, active compounds read low 1 | locus YGR135W, strain pre9, active compounds read low 1.01 | locus YGR229C, strain SMI1, active compounds read low 1.01 | locus YGR252W, strain gcn5, active compounds read low 1.06 | locus YHR013C, strain ard1, active compounds read low 1 | locus YHR027C, strain rpn1, active compounds read low 1.02 | locus YHR030C, strain SLT2, active compounds read low 1.01 and 0.999 | locus YHR079C, strain IRE1 (second series), active compounds read low 0.995 | locus YHR079C, strain IRE1, active compounds read low 1.03 | locus YHR094C, strain hxt1, active compounds read low 0.99 | locus YHR129C, strain ARP1, active compounds read low 1 | locus YHR142W, strain chs7, active compounds read low 1.01 | locus YHR200W, strain rpn10, active compounds read low 1 | locus YIL066C, strain RNR3, active compounds read low 1.02 | locus YIL073C, strain SPO22, active compounds read low 1 | locus YIL125W, strain kgd1, active compounds read low 1.01 | locus YIR030C, strain dcg1, active compounds read low 0.995 | locus YJL092W, strain hpr5, active compounds read low 1.01 | locus YJL095W, strain BCK1 (second series), active compounds read low 1.02 | locus YJL095W, strain BCK1, active compounds read low 1 | locus YJL115W, strain asf1, active compounds read low 1.02 | locus YJL129C, strain trk1, active compounds read low 1.02 | locus YJL134W, strain LCB3, active compounds read low 1.01 | locus YJL154C, strain vps35, active compounds read low 1.01 | locus YJL164C, strain tpk1, active compounds read low 0.996 | locus YJL166W, strain qcr8, active compounds read low 1.03 | locus YJL168C, strain set2, active compounds read low 0.992 | locus YJL187C, strain SWE1 (second series), active compounds read low 1.01 | locus YJL187C, strain SWE1, active compounds read low 1.02 | locus YJR043C, strain POL32, active compounds read low 1 | locus YJR066W, strain TOR1, active compounds read low 0.939
